In the supplement of paper PMC6555819:

Tests used:
Test in all cases: PBM binding z-score (relative to random genomic background probes); higher = stronger binding; sequences stand for … in GC…GCGATTGACAGCGTAGAATGAAGG
[1] = tested on: FXR:RXRa (NR concentration 270 nM, RXRa partner concentration 90 nM)
Outline: (§1)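 Ligand-free nuclear receptor dimers were bound for 1 h to custom Agilent 4×180K protein-binding microarrays. Detection used antibodies against each partner (one per run). Binding z-scores rest on regression-normalized fluorescence, with random background probes as the reference.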

[2] = tested on: LXRa:RXRa (NR concentration 270 nM, RXRa partner concentration 90 nM)
Outline: as §1

[3] = tested on: LXRa homodimer (NR concentration 270 nM)
Outline: as §1

[4] = tested on: LXRb:RXRa (NR concentration 270 nM, RXRa partner concentration 90 nM)
Outline: as §1

[5] = tested on: LXRb homodimer (NR concentration 270 nM)
Outline: as §1

[6] = tested on: PPARa:RXRa (NR concentration 270 nM, RXRa partner concentration 90 nM)
Outline: as §1

[7] = tested on: PPARg:RXRa (NR concentration 180 nM, RXRa partner concentration 90 nM)
Outline: as §1

[8] = tested on: PPARg:RXRa 270nM:90nM, anti-RXR (NR concentration 270 nM, RXRa partner concentration 90 nM)
Outline: as §1

[9] = tested on: PPARg:RXRa 30nM:10nM, anti-RXR (NR concentration 30 nM, RXRa partner concentration 10 nM)
Outline: as §1

[10] = tested on: PPARg:RXRa 90nM:30nM, anti-RXR (NR concentration 90 nM, RXRa partner concentration 30 nM)
Outline: as §1

[11] = tested on: PPARg:RXRa DBDmut IVT, anti-RXR (DBD mutation: RXRa K156A/R161A, NR concentration 270 nM, RXRa partner concentration 90 nM)
Outline: as §1

[12] = tested on: PPARg:RXRa IVT, anti-PPARg (NR concentration 270 nM, RXRa partner concentration 90 nM)
Outline: as §1

[13] = tested on: PPARg DBDmut:RXRa IVT, anti-PPARg (DBD mutation: PPARg1 K132A/R137A, NR concentration 270 nM, RXRa partner concentration 90 nM)
Outline: as §1

[14] = tested on: PPARg DBDmut IVT, anti-PPARg (DBD mutation: PPARg1 K132A/R137A, NR concentration 270 nM)
Outline: as §1

[15] = tested on: PPARg homodimer (NR concentration 180 nM)
Outline: as §1

[16] = tested on: PXR:RXRa (NR concentration 270 nM, RXRa partner concentration 90 nM)
Outline: as §1

[17] = tested on: PXR homodimer (NR concentration 270 nM)
Outline: as §1

[18] = tested on: RARa:RXR (NR concentration 270 nM, RXRa partner concentration 90 nM)
Outline: as §1

[19] = tested on: RARa homodimer (NR concentration 270 nM)
Outline: as §1

[20] = tested on: RARb:RXRa (NR concentration 270 nM, RXRa partner concentration 90 nM)
Outline: as §1

Sequence | PBM binding z-score [1] | PBM binding z-score [2] | PBM binding z-score [3] | PBM binding z-score [4] | PBM binding z-score [5] | PBM binding z-score [6] | PBM binding z-score [7] | PBM binding z-score [8] | PBM binding z-score [9] | PBM binding z-score [10] | PBM binding z-score [11] | PBM binding z-score [12] | PBM binding z-score [13] | PBM binding z-score [14] | PBM binding z-score [15] | PBM binding z-score [16] | PBM binding z-score [17] | PBM binding z-score [18] | PBM binding z-score [19] | PBM binding z-score [20]
TCTATTAGTTTATTAGGGCAACCGAAACAGCGGA | 1.14 | 0.997 | 1.69 | 1.25 | 2.21 | 2.4 | 1.56 | 3.07 | 3.87 | 3.33 | 4.65 | 4.46 | 2.16 | 2.42 | 1.44 | 1.07 | 1.21 | 0.944 | 1.74 | 1.57
ATCTCTAGGTAAGACTCAGGTCAGTGAAGAACGC | 0.852 | 0.72 | 0.909 | 0.721 | 0.721 | 1.03 | 0.296 | 0.86 | 0.135 | 0.413 | 1.9 | 1.67 | 0.483 | 1.13 | 1.65 | 0.724 | 0.764 | 0.911 | 0.98 | 1.62
CAAACTAGGTCACAGAGGTCAAAGCCCGTGCGTA | 7.26 | 6.74 | 6.92 | 5.93 | 1.72 | 6.63 | 10.4 | 8.24 | 7 | 8.42 | 8.71 | 9.13 | 4.98 | 2.72 | 4.59 | 6.66 | 10.8 | 7.48 | 2.65 | 5.27
ATCACTAGGTAACCAAGTTCAGTGAATGCCGAAC | 0.163 | 0.618 | 0.625 | 0.415 | -0.134 | 1.42 | 1.82 | 1.3 | 0.47 | 0.739 | 4.99 | 4.16 | 1.62 | 0.399 | 0.811 | 2.06 | 1.73 | 0.23 | 0.365 | 1.01
CGTCCAAGGTCAATGCTAGGTCAGAGAAAGCATT | 6.97 | 5.95 | 2.67 | 4.32 | 0.8 | 5.25 | 4.39 | 4.86 | 1.59 | 3.76 | 3.57 | 3.92 | 0.456 | -0.0823 | 4.96 | 4.85 | 1.92 | 5.99 | 1.27 | 5.25
TATACAGGGTCAAAGGCCCGAGTACGAATGTCGA | 6.5 | 6.07 | 1.91 | 4.39 | 2 | 5.84 | 6.14 | 6.28 | 2.84 | 5.12 | 1.95 | 4.09 | 1.37 | 0.769 | 1.13 | 3.57 | 0.0932 | 4.41 | 0.102 | 4.33
ATCTGTAGGTTAAGGGTCATTCAGGTTGGTTCGC | 5.22 | 5.26 | 3.63 | 4.56 | 1.72 | 5.72 | 9.93 | 9.03 | 9.65 | 10.6 | 3.99 | 5.75 | 1.73 | 1.69 | 3.99 | 5.59 | 3.35 | 6.53 | 2.88 | 3.77
